Test systems include SR leukemia; RPMI-8226 leukemia; OVCAR-8 ovarian; OVCAR-5 ovarian; OVCAR-4 ovarian; SK-OV-3 ovarian; IGROV1 ovarian; OVCAR-3 ovarian; HS 578T breast; NCI/ADR-RES ovarian; T-47D breast; BT-549 breast; MDA-MB-435 melanoma; SW-620 colon; MCF7 breast; HCT-116 colon; HCC-2998 colon; KM12 colon.
What all share (experiment): NCI-60 one-dose screen, 48 h (100 = growth as untreated, 0 = no growth, -100 = all killed)
Details in all cases: 10 µM unless noted

This is part of a sample that, as a whole, favours compounds with a hit. Of some 83,000 tested, about 20% had one in any assay.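 Interpretation: 100, growth as untreated; towards 0, rising growth inhibition; 0, no net growth; 0 to -100, cell death. Compounds scoring below 10 were considered active.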 Values without a mark were called inactive. Calls of active or inactive are those of the source.

As for `CC(C)N(Cc1ccc(CN(C(=O)CCl)C(C)C)cc1)C(=O)CCl`, the growth in the experiment with SR leukemia is 8.59% (active); with RPMI-8226 leukemia it was 1.57% (active); with OVCAR-8 ovarian, -12.9% (active); with OVCAR-5 ovarian, 4.12% (active); in the experiment with OVCAR-4 ovarian it was 26.4%; with SK-OV-3 ovarian it was 49.7%. In addition, the growth in the experiment with IGROV1 ovarian is -49.3% (active); in the experiment on OVCAR-3 ovarian it was -76.1% (active); in the experiment with HS 578T breast it was 59.3%; with NCI/ADR-RES ovarian it was 4.6% (active); with T-47D breast, -14.8% (active); in the experiment with BT-549 breast, 18.6%. Also, the growth in the experiment with MDA-MB-435 melanoma is 27.2%; with SW-620 colon, 2.78% (active); with MCF7 breast, 23.8%; with HCT-116 colon, -67.4% (active); in the experiment with HCC-2998 colon, 93.8%; in the experiment with KM12 colon, 41.1%.

Consider `CC(=O)n1cc([C@H]2CC[C@H](c3cn(C(C)=O)c4ccccc34)c3c2[nH]c2ccccc32)c2ccccc21`, for which the growth was 93.9% in the experiment with SR leukemia; 50.8% in the experiment on RPMI-8226 leukemia; 89.5% in the experiment with OVCAR-8 ovarian; 102% in the experiment on OVCAR-5 ovarian; 77.7% with OVCAR-4 ovarian; 80.4% with SK-OV-3 ovarian. For the same compound, the growth in the experiment on IGROV1 ovarian was 58.3%; in the experiment with OVCAR-3 ovarian, 76.3%; in the experiment with HS 578T breast it was 106%; in the experiment on NCI/ADR-RES ovarian it was 80.7%; with T-47D breast it was 50.8%; in the experiment on BT-549 breast it was 95.2%. Moreover, the growth with MDA-MB-435 melanoma is 93.1%; in the experiment with SW-620 colon, 90.3%; in the experiment on MCF7 breast, 63.7%; in the experiment on HCT-116 colon, 63.9%; in the experiment with HCC-2998 colon, 87.3%; with KM12 colon it was 64.4%.

As to `CC(=O)Oc1cccc(OC(C)=O)c1OC(C)=O`, the growth in the experiment with SR leukemia is 89.6%; in the experiment on RPMI-8226 leukemia, 105%; in the experiment with OVCAR-8 ovarian it was 106%; with OVCAR-5 ovarian, 99.9%; in the experiment on OVCAR-4 ovarian it was 105%; in the experiment on SK-OV-3 ovarian it was 87%. The growth is 101% with IGROV1 ovarian; 111% in the experiment on OVCAR-3 ovarian; 107% in the experiment with HS 578T breast; 108% with NCI/ADR-RES ovarian; 97.1% with T-47D breast; 94.3% in the experiment on BT-549 breast. Moreover, the growth in the experiment on MDA-MB-435 melanoma was 94.6%; in the experiment on SW-620 colon, 114%; in the experiment on MCF7 breast, 88.7%; in the experiment on HCT-116 colon, 89.5%; with HCC-2998 colon, 92.1%; in the experiment on KM12 colon it was 105%.

With `CNC(=O)Cc1nc(-c2cccc(NS(=O)(=O)c3c(F)cccc3F)c2F)c(-c2ccnc(Nc3ccccc3)n2)s1`, the growth in the experiment with SR leukemia is 76.4%; in the experiment on RPMI-8226 leukemia, 101%; in the experiment with OVCAR-8 ovarian it was 57.8%; in the experiment with OVCAR-5 ovarian it was 32.9%; in the experiment on OVCAR-4 ovarian it was 124%; with SK-OV-3 ovarian it was 29.9%. Besides, the growth with IGROV1 ovarian was 17.5%; with OVCAR-3 ovarian it was 77.2%; with HS 578T breast, 64.5%; with NCI/ADR-RES ovarian, 104%; with T-47D breast, 60.2%; in the experiment on BT-549 breast, 103%. Moreover, the growth with MDA-MB-435 melanoma is 48.3%; in the experiment on SW-620 colon, 66.8%; with MCF7 breast, 86.2%; in the experiment on HCT-116 colon, 9.43% (active); in the experiment on HCC-2998 colon it was 84.6%; with KM12 colon, 70.2%.

For `COc1cc(C(=O)CCCl)ccc1O`, the growth was 96.9% in the experiment with SR leukemia; 92% with RPMI-8226 leukemia; 102% in the experiment on OVCAR-8 ovarian; 92.7% in the experiment with OVCAR-5 ovarian; 98.8% with OVCAR-4 ovarian; 111% in the experiment with SK-OV-3 ovarian. The growth with IGROV1 ovarian was 104%; in the experiment on OVCAR-3 ovarian, 102%; in the experiment on HS 578T breast, 101%; with NCI/ADR-RES ovarian, 94.6%; with T-47D breast, 94.7%; with BT-549 breast, 112%. In addition, the growth was 103% with MDA-MB-435 melanoma; 103% with SW-620 colon; 80.2% in the experiment on MCF7 breast; 100% with HCT-116 colon; 103% with HCC-2998 colon; 97.1% in the experiment on KM12 colon.

Regarding `C=C1C(=O)O[C@H]2[C@H]1CC/C(Cn1cc(-c3ccccc3C(F)(F)F)nn1)=C\CC[C@@]1(C)O[C@@H]21`, the growth in the experiment on SR leukemia is 2.59% (active); in the experiment with RPMI-8226 leukemia, -29.4% (active); in the experiment with OVCAR-8 ovarian, -27.1% (active); with OVCAR-5 ovarian, -18.6% (active); in the experiment with OVCAR-4 ovarian, -19% (active); in the experiment with SK-OV-3 ovarian, 79.1%. The growth with IGROV1 ovarian is -21.4% (active); in the experiment with OVCAR-3 ovarian, -93.8% (active); in the experiment on HS 578T breast it was 39.1%; in the experiment with NCI/ADR-RES ovarian, 19.6%; with T-47D breast, -82.4% (active); in the experiment on BT-549 breast, -60.4% (active). For the same compound, the growth was 4.12% (active) with MDA-MB-435 melanoma; -62.9% (active) in the experiment with SW-620 colon; -70.5% (active) in the experiment with MCF7 breast; -99.1% (active) in the experiment with HCT-116 colon; -45.9% (active) with HCC-2998 colon; 36.5% with KM12 colon.

As for `Cc1c(C2=NNC(c3ccc4c(c3)OCO4)C2)[n+]([O-])c2ccccc2[n+]1[O-]` (centres undefined), the growth with SR leukemia was 92.2%; with RPMI-8226 leukemia it was 98.9%; in the experiment on OVCAR-8 ovarian, 109%; in the experiment on OVCAR-5 ovarian it was 91.9%; in the experiment on OVCAR-4 ovarian, 76.3%; with SK-OV-3 ovarian, 97.1%. Further, the growth with IGROV1 ovarian is 84.4%; with OVCAR-3 ovarian, 93.4%; in the experiment with HS 578T breast, 94.3%; with NCI/ADR-RES ovarian it was 95.4%; in the experiment on T-47D breast it was 92.3%; with BT-549 breast it was 91%. The growth in the experiment on MDA-MB-435 melanoma is 108%; in the experiment with SW-620 colon, 98.4%; with MCF7 breast, 92.8%; in the experiment with HCT-116 colon, 99.2%; with HCC-2998 colon, 84.2%; with KM12 colon it was 113%.

Turning to `O=S(=O)(NCCCNc1cc(-c2cn(-c3ccccc3)nc2-c2cccc(O)c2)ccn1)c1ccc(Cl)cc1`, the growth in the experiment with SR leukemia was 4.43% (active); in the experiment on RPMI-8226 leukemia it was 8.7% (active); in the experiment on OVCAR-8 ovarian it was 20.4%; with OVCAR-5 ovarian it was 37%; with OVCAR-4 ovarian, 34.7%; in the experiment with SK-OV-3 ovarian, 33.1%. Besides, the growth was 27.5% in the experiment on IGROV1 ovarian; 26.6% in the experiment on OVCAR-3 ovarian; 5.52% (active) in the experiment with HS 578T breast; 23.7% with NCI/ADR-RES ovarian; 8.59% (active) in the experiment on T-47D breast; 11.7% in the experiment with BT-549 breast. The growth in the experiment with MDA-MB-435 melanoma is 16.4%; in the experiment with SW-620 colon it was 15.6%; in the experiment on MCF7 breast it was 11%; with HCT-116 colon, 15%; in the experiment on HCC-2998 colon it was -44.9% (active); with KM12 colon, 12.5%.

The record behind these values is PubChem BioAssay (NCI).
